The record followed here is PubChem BioAssay (Tox21).

The structures appear in SMILES notation. Values without a mark were called inactive. Results filed as inconclusive are left out. Active and inactive are the calls of the source. Unless noted, calls come from the whole dose curve; as a rule, active = well fitted curve in the direction sought with a large enough effect in the repeat runs; inconclusive = weak or mixed curves; inactive = no such curve, though single readings can be large; an effect the other way counts as inactive or inconclusive.

The nature of assay [1]: qHTS assay to identify small molecule agonists of the hypoxia (HIF-1) signaling pathway - cell viability counter screen (AID 1224844; calls by dose curve; note: nearly all actives have a fitted effect of over 50% in size). The gist of the method:
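Cytotoxicity was measured in parallel with the HRE-driven beta-lactamase readout: after 17 hrs of compound exposure at 37C, HRE-bla ME-180 cells received CellTiter-Glo and luminescence was recorded 30 min later.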

Assay [2] can be described thus: qHTS assay to identify small molecule agonists of H2AX (AID 1224845; active = well fitted activation curve with a large enough effect in the signal ratio in the repeat runs, not every such curve was filed as active; the % refers to the signal ratio). The procedure, abridged:
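Wild-type CHO-K1 cells plated overnight, then exposed 3 hr at 37C to compounds at 15 concentrations (0.76% DMSO). Lysed, then HTRF anti-pH2AX(S139)-cryptate/anti-H2AX-d2 detection after 24 hr at room temperature; emissions 665 and 620 nm.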

Assay [3] in a line: qHTS assay to identify small molecule agonists of the hypoxia (HIF-1) signaling pathway (AID 1224846; active = well fitted activation curve with a large enough effect in the signal ratio in the repeat runs, not every such curve was filed as active; the % refers to the signal ratio). The gist of the method:
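Compounds from the Tox21 10K library, dissolved in DMSO, are tested for induction of a hypoxia response element–controlled beta-lactamase reporter in ME-180 cells. Exposure lasts 17 hrs at 37C after a 5 hr settling period, followed by CCF4-AM FRET substrate.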

A short description of assay [4]: qHTS assay to identify small molecule agonists of H2AX - cell viability counter screen (AID 1224847; calls by dose curve; note: top concentration of the series differs between compounds; nearly all actives have a fitted effect of over 30% in size). The gist of the method:
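Viability of CHO-K1 (wild type) cells after 3 hr compound exposure was measured by CellTiter-Glo luminescence.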

The nature of assay [5]: qHTS RealTime-Glo MT Cell Viability Assay in HepG2 cells - 24 hour (AID 1224867). Note: nearly all actives have a fitted effect of over 50% in size. The gist of the method:
(§1)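 Viability was tracked continuously by NanoLuc luminescence from prosubstrate reduced by living HepG2 cells, at successive time points over 40 h of compound exposure. Cells with reagent were preincubated 5 h at 37 °C before compound addition.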

Assay [6] is described as follows: qHTS RealTime-Glo MT Cell Viability Assay in HEK293 cells - 32 hour (AID 1224868). Note: top concentration of the series differs between compounds; nearly all actives have a fitted effect of over 50% in size. The procedure, abridged:
(§2)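 Viability tracked continuously by luminescence as live cells reduce a prosubstrate for NanoLuc; HEK293 cells preincubated 5 h, compound-treated at 37 C, and read at 0, 8, 16, 24, 32 and 40 h.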

The nature of assay [7]: A CellTox Green Cytotoxicity Assay to monitor cytotoxicity in HEK293 cells - 0 hour (AID 1224869). Note: nearly all actives have a fitted effect of over 50% in size. The gist of the method:
(§3)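 Cells (HEK293, 600/well) and dye reagent are dispensed together. After 5 h at 37 C, 23 nL compound is pinned in. Plates stay at 37 C for 40 h with fluorescence read at 0h, 8h, 16h, 24h, 32h and 40h.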

Assay [8] can be described thus: qHTS RealTime-Glo MT Cell Viability Assay in HepG2 cells - 40 hour (AID 1224870). Note: nearly all actives have a fitted effect of over 50% in size. The gist of the method:
(§4)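 HepG2 cells mixed with RealTime-Glo MT reagents (NanoLuc plus cell-permeant prosubstrate) were seeded at 600 cells/well, incubated 5 h at 37 C/5% CO2, then pinned with compounds in DMSO; nonlytic luminescence tracked viability during 40 h treatment.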

The nature of assay [9]: A CellTox Green Cytotoxicity Assay to monitor cytotoxicity in HEK293 cells - 40 hour (AID 1224871). Note: nearly all actives have a fitted effect of over 45% in size. The procedure, abridged: as §3
Assay [10] can be described thus: qHTS RealTime-Glo MT Cell Viability Assay in HEK293 cells - 16 hour (AID 1224872). The gist of the method: as §2
Assay [11] can be described thus: qHTS RealTime-Glo MT Cell Viability Assay in HepG2 cells - 8 hour (AID 1224873). Note: nearly all actives have a fitted effect of over 55% in size. The procedure, abridged: as §4
Assay [12] can be described thus: qHTS RealTime-Glo MT Cell Viability Assay in HEK293 cells - 40 hour (AID 1224874). Note: nearly all actives have a fitted effect of over 50% in size. The conditions noted are these: RealTime-Glo luminescence; max response: stronger effect = lower value. The procedure, abridged: (§5)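 Real-time viability in HEK293: signal arises when living cells convert a prosubstrate for NanoLuc in the medium, so luminescence tracks viable cell number. Compound (23 nL, DMSO) added 5 h post-seeding; kinetic reads at 0–40 h, 37 C.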

A short description of assay [13]: A CellTox Green Cytotoxicity Assay to monitor cytotoxicity in HEK293 cells - 24 hour (AID 1224875). Note: nearly all actives have a fitted effect of over 45% in size. The procedure, abridged:
as §3

Assay [14] in a line: A CellTox Green Cytotoxicity Assay to monitor cytotoxicity in HepG2 cells - 16 hour (AID 1224876). Note: nearly all actives have a fitted effect of over 45% in size. The gist of the method:
(§6)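 Cells and non-lytic dye reagent are dispensed together (600 HepG2 cells/well) and incubated 5 h before DMSO compound transfer. Kinetic fluorescence is then recorded in the same wells during 40 h at 37 C.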

Assay [15] is described as follows: qHTS RealTime-Glo MT Cell Viability Assay in HepG2 cells - 32 hour (AID 1224877). Note: nearly all actives have a fitted effect of over 55% in size. The gist of the method:
as §1

Assay [16] in a line: A CellTox Green Cytotoxicity Assay to monitor cytotoxicity in HepG2 cells - 24 hour (AID 1224878). Note: nearly all actives have a fitted effect of over 45% in size. The gist of the method:
as §6

Assay [17] is described as follows: A CellTox Green Cytotoxicity Assay to monitor cytotoxicity in HepG2 cells - 40 hour (AID 1224879). Note: nearly all actives have a fitted effect of over 40% in size. Note: potency is the fitted concentration of half-maximal effect. The procedure, abridged:
as §6

Assay [18] is described as follows: qHTS RealTime-Glo MT Cell Viability Assay in HEK293 cells - 0 hour (AID 1224880). The procedure, abridged: as §5
A short description of assay [19]: qHTS assay to identify small molecule agonists of the estrogen related receptor (ERR) signaling pathway from Tox21 library (AID 1224849; calls by dose curve; note: nearly all actives have a fitted effect of over 15% in size). To be noted: ERR reporter cell line, ONE-Glo luciferase, 18 h; at 92.4 µM (top of the series) unless noted. The procedure, abridged: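 Cells carrying the ERR reporter were plated and allowed to settle for 6 h, exposed to library compounds for 18 h at 37 C, then lysed with ONE-Glo and luminescence measured.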

Assay [20] is described as follows: qHTS assay to identify small molecule antagonists of the estrogen related receptor (ERR) signaling pathway from Tox21 library (AID 1224848). Note: nearly all actives have a fitted effect of over 50% in size. The procedure, abridged:
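First, 2,000 ERR cells per well were plated and held 6 h at 37 C/5% CO2. Next, compounds in DMSO were pinned in and left 18 h at 37 C. Finally, ONE-Glo was added and luminescence read after 30 min at room temperature.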
% is set by controls: 0 for no effect and ±100 for the full control effect.

Take `Clc1c(Cl)c(Cl)c(Cl)c(Cl)c1Cl`: the activity change, negative = cytotoxicity in assay [1] is 4.74% [at 6.97 µM]; in assay [4], -1.8% [at 14 µM]; in assay [5] it was -0.564% [at 6.97 µM]; in [10], 3.93% [at 6.97 µM]; in assay [18], 2.6% [at 6.97 µM]. In [2], the activation (H2AX phosphorylation) was -0.165% [at 14 µM]. Moreover, the activation in assay [3] was -0.723% [at 7.01 µM]. Besides, the results for the activity change, negative = cytotoxic in assay [6], in assay [8] and in assay [15] were 0.699% [at 6.97 µM], 0.985% [at 6.97 µM] and 0.7% [at 6.97 µM], respectively. Moreover, the cytotoxicity in assay [7] is -0.372% [at 6.97 µM]; in [16] it was 0.224% [at 6.97 µM]. Further, the values for the cytotoxicity increase in assay [9], in [14] and in [17] were -20.6% [at 6.97 µM], 0.26% [at 6.97 µM] and -0.205% [at 6.97 µM], respectively. The viability change, negative = cytotoxic in assay [11] was 1.69% [at 6.97 µM]. The max response in assay [12] was 8.77%. The activity change in assay [13] is -16.1% [at 6.97 µM, stronger effect = higher value].
As for `O=NN(CCO)CCO`, the Potency entry in [1], in [2], in assay [3], in assay [4], in [5] and in [6] was “inactive” throughout. The Potency entry in assay [7], in [8], in [9], in [10], in assay [11] and in assay [13] was “inactive” in each case. The Potency result in assay [14], in [15], in [16], in assay [17] and in assay [18] was “inactive” in each case. In addition, the activity change, positive = activation in assay [19] was 1.69%. Further, the max response in assay [12] is 7.2%.
In the case of `[O]=[Cr][O][Cr]=[O]`, the Potency result in [1], in [2], in assay [3], in assay [4], in assay [5] and in [6] was “inactive” in each case. Besides, the Potency result in [7], in [8], in assay [9], in assay [10], in [11] and in assay [13] was “inactive” in each case. Further, the Potency entry in assay [14], in assay [15], in assay [16], in assay [17] and in [18] was “inactive” in each case. Moreover, in assay [12], the max response was 17.9%.
Regarding `CCOP(=O)(OCC)Oc1cc(C)nc(C(C)C)n1`, the Potency entry in assay [1], in assay [2], in assay [3], in [4], in assay [20] and in assay [5] was “inactive” throughout. Further, the Potency result in [6], in [7], in assay [8], in assay [9], in [10] and in [11] was “inactive” throughout. Moreover, the Potency entry in assay [13], in [14], in assay [15], in [16], in [17] and in [18] was “inactive” each time. The activity change, positive = activation in assay [19] is -6.77%. In addition, the max response in [12] was 1.52%.
As to `CCOP(=S)(OCC)Oc1cc(C)nc(N(CC)CC)n1`, the Potency entry in assay [1], in assay [2], in [3], in assay [4], in [5] and in assay [6] was “inactive” in each case. The Potency result in assay [7], in assay [8], in assay [9], in assay [10], in assay [11] and in [13] was “inactive” each time. The Potency entry in assay [14], in assay [15], in assay [16], in assay [17] and in assay [18] was “inactive” each time. Further, in assay [19], the activity change, positive = activation is -21.1%. The max response in assay [12] is 2.8%.
For `CC[C@]1(O)CC[C@H]2[C@@H]3CCC4=CCCC[C@@H]4[C@H]3CC[C@@]21C`, the Potency result in assay [1], in [2], in assay [3], in assay [4], in assay [5] and in assay [7] was “inactive” in each case. For the same molecule, the Potency result in assay [8], in assay [9], in assay [10], in assay [11], in assay [13] and in assay [15] was “inactive” each time. For the same molecule, the Potency entry in [16] and in assay [18] was “inactive” throughout. Also, in assay [19], the activity change, positive = activation was -21.6% [at 42.5 µM]. Besides, the Potency in [17] was 23.9 µM (active).
With `CNC(C)(C)Cc1ccccc1`, the Potency entry in assay [1], in assay [2], in assay [3], in assay [4], in [5] and in [6] was “inactive” in each case. Besides, the Potency result in [7], in [8], in [9], in assay [10], in assay [11] and in assay [13] was “inactive” throughout. The Potency entry in assay [14], in assay [15], in [16], in assay [17] and in assay [18] was “inactive” throughout. Further, in assay [12], the max response was 6.36%.
